The sample as a whole holds a higher share of hits than the screen did.
ERAP1 HTS inh = ERAP1 (human) enzyme inhibition. Q9NZ08. recombinant ERAP1, Leu-AMC fluorescence, 60 min. inhibition, % at 10.7 µM. 340,000 compounds, 0.15% hits;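 active = mean replicate inhibition of at least 30%, or all replicates individually reaching that 30% level; inactive = mean below 30% and not every replicate reaching it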;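 also: 0% = neutral control wells and 100% = L-leucinethiol positive control wells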
PDI turbidity = PDI (human) enzyme inhibition; P07237; PDI insulin aggregation turbidity, A650, 90 min; inhibition, % at 10 µM; 350,000 compounds, 0.052% hits; AID 588391;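 active = mean inhibition across replicates of 30% or more, whatever share of single replicates reach that level; inconclusive = mean inhibition below 30% while every single replicate reaches 30%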
ERp5 inh = inhibitors of human ERp5 | Q15084 | ERp5 insulin aggregation, absorbance 650 nm, 90 min | inhibition, % at 9.99 µM | 350,000 compounds, 0.05% hits | AID 651711;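 active = mean replicate inhibition above about 25%, with every replicate also reaching it, limit read from the data, passing the limit was not always enough; inconclusive = only one of those two criteria met; inactive = neither criterion met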
HDAC3 inh = blocks human histone deacetylase 3; inhibition, % at 8.3 µM; recombinant HDAC3, fluorogenic peptide/trypsin coupled, fluorescence; 320,000 compounds, 0.15% hits; O15379; in the data active = inhibition above about 26%, passing the limit was not always enough; inconclusive = no clear call, values can overlap the other calls
SIRT5 block = sirtuin-5 (human) deacylase inhibition | Q9NXA8 | Purified SirT5, succinyl-peptide AMC, trypsin-coupled fluorescence | inhibition, % at 15 µM | 330,000 compounds, 1.1% hits | AID 652115; in the data active = inhibition above about 15%; inconclusive = no clear call, values can overlap the other calls
Target sequence (Q9NXA8 whole entry, looked up): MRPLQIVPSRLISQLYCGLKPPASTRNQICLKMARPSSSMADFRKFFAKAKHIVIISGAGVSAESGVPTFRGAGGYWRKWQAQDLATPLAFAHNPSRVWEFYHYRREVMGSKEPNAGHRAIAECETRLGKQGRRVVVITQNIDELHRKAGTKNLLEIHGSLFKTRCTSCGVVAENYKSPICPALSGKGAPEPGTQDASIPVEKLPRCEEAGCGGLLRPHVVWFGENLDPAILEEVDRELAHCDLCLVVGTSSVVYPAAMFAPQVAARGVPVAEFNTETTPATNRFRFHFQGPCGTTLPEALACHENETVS
* = called active by the depositor; ? = inconclusive; / = not tested or not shown.

SMILES	ERAP1 HTS inh	PDI turbidity	ERp5 inh	HDAC3 inh	SIRT5 block
CN(C)Cc1c[nH]c2cc([N+](=O)[O-])ccc12	1	-5	-3	/	16*
O=C(O)CC1OCC=C2CN3CCC45C6=CC(=O)C(=O)C([N+](=O)[O-])=C6NC4C1C2CC35 (stereo not given)	/	75*	/	4	/
COc1ccc(/C=C2\C(=O)NC(=S)N(C)C2=O)cc1C	34*	3	3	2	4
O=c1ccc2cc(OC3O[C@H](CO)[C@@H](O)[C@H](O)[C@H]3O)c(O)cc2o1 (stereo not given in full)	79*	1	3	-424	-110
CCN1C[C@]2(COC(=O)c3ccccc3N)CC[C@H](OC)C34[C@@H]5C[C@H]6[C@H](OC)[C@@H]5[C@](O)(C[C@@H]6OC)[C@@](O)([C@H]13)[C@@H](OC)[C@@H]42	-2	45*	2	-8	-12
CCCC[C@@H](C)C[C@@H](C)C(=O)N(C)[C@@H](CC(C)C)C(=O)N[C@H](C(=O)N(C)[C@H](C(=O)N1C[C@@H](O)C[C@H]1C(=O)N1C(=O)C=C[C@@H]1C)C(C)C)C(C)OC(C)=O (stereo not given in full)	/	37*	/	/	/
C[N+]1(C)CCC(OC(=O)C(c2ccccc2)c2ccccc2)CC1	92*	0	-3	0	2
CCOC(=O)[C@@H]1[C@@H]2NC(=O)N(C)[C@@]1(C)Oc1ccccc12	0	/	-1	/	-3
CCN1CC2(COC(=O)c3ccccc3N)CCC(OC)C34C5CC6C(OC)CC(O)(C5C6OC)C(O)(C(OC)C23)C14 (stereo not given)	/	?	/	-33	/
O=C(Cc1ccccn1)N1CC2(C1)[C@H](c1ccccc1)[C@H](CO)N2Cc1ccccn1	8	/	0	/	-1
O=C(Cc1ccncc1)N1CCCCN2[C@@H](CO)[C@@H](c3ccc(C#CC4(O)CCCC4)cc3)[C@@H]2C1	2	/	-3	/	-1
CCOC(=O)[C@@H]1[C@@H]2NC(=S)N(C)[C@@]1(COCc1ccc(OC)cc1)Oc1ccccc12	4	/	3	/	1
CN(C)C1C(=O)C(C(N)=O)=C(O)C2(O)C(=O)C3=C(O)c4c(O)cccc4C(C)(O)C3C(O)C12 (stereo not given)	8	-5	6	4	40*
C/C=C/c1ccc(C2[C@@H]3CN(C(=O)CN(C)C)C[C@H]2N3)cc1 (stereo not given in full)	3	/	1	/	-1
O=c1c2ccccc2[se]n1-c1ccccc1	75*	0	5	/	-3
COC(=O)C1=C(c2ccc(OC(F)(F)F)cc2)C[C@@H]2CC[C@H]1N2C(=O)NCCOc1ccccc1Cl	-2	0	-1	34*	-2
C[N+]1(C)[C@@H]2CC[C@H]1CC(OC(=O)[C@@H](CO)c1ccccc1)C2 (stereo not given in full)	28	1	-1	?	1
COc1ccccc1CN1[C@H](CO)[C@H](c2ccccc2)C12CN(C(=O)Cc1ccccc1)C2	-3	/	8	/	6
Cc1ccc(N2C(=O)NC(=O)/C(=C/c3ccc(OC(=O)c4cccs4)cc3)C2=O)cc1	/	5	/	56*	/
Cc1ccccc1N1C(=O)NC(=O)/C(=C\c2cnn(-c3ccccc3)c2)C1=O	0	2	6	-4	20*
CCN(CC)c1ccc(N=Cc2c(O)n(CCc3ccc(OC)c(OC)c3)c(=O)[nH]c2=O)cc1	/	3	/	2	/
CCn1c(C)cc(/C=C2\C(=O)NC(=O)N(c3ccccc3C)C2=O)c1C	5	1	1	6	-1
CC1=C2C[C@H]3[C@@H](CC=C4C[C@@H](O)CC[C@@]43C)[C@@H]2CC[C@]12O[C@@H]1C[C@H](C)CN[C@@H]1C2C (stereo not given in full)	-2	/	-7	/	-1
c1cc(-c2ccc(C3[C@H]4CNC[C@@H]3N4CC3CC3)cc2)ccn1 (stereo not given in full)	-2	/	-5	/	1
O=C(Cc1cccnc1)N1CCCCN2[C@H](CO)[C@@H](c3ccc(/C=C/c4ccccc4)cc3)[C@@H]2C1	-1	/	0	/	-6
CNC(=O)OCc1n(C)cc[n+]1C	84*	-4	7	3	-2
COc1ccc(CCn2c(O)c(C=Nc3ccc(F)cc3)c(=O)[nH]c2=O)cc1OC	-2	0	-1	-1	16*
COC1/C=C/C=C(\C)Cc2cc(O)c(Cl)c(c2)N(C)C(=O)CC(OC(=O)C(C)C)C2(C)OC2C(C)C2CC1(O)NC(=O)O2 (stereo not given)	0	63*	6	/	-2
Cc1ccc(OC(=O)N(C)C[C@@H]2OCc3ccccc3-c3c(n(C)c4ccccc34)C(=O)N([C@@H](C)CO)C[C@H]2C)cc1	-2	/	-2	/	8

Screening results: PubChem, Broad Institute
